About 7,900 targets were measured; listed, in parts, are those with a hit and a random draw of the rest. About 0.6% of all pairs of compound and target were hits.
Columns and labels:
Assay in all cases: log2 fold change, soluble protein after heating vs DMSO (PISA); higher = thermal stabilisation; K562 cells, 10 uM, 30 min; active = over 0.2 and 3.5 SD of the protein, either way, in both replicates (recomputed)
[1] = compound: CC[C@@H]1C(=O)N(C)c2cnc(Nc3ccc(C(=O)NC4CCN(C)CC4)cc3OC)nc2N1C1CCCC1
Summary of the method: (§1)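 K562 cells at 2×10^6 cells/mL were treated with 10 μM compound for 30 min. Aliquots were heated for 3 min across 48°C-58°C, pooled, and extracted in PBS with 0.5% NP-40 at 4°C; soluble protein was the supernatant after 21,000xg for 90 min. Soluble protein was quantified by TMTpro 16plex LC-MS/MS with channel sums equalised, and reported as log2 fold change in thermal stability against DMSO controls, with values from duplicates.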

[2] = compound: CC[C@@H]1C(=O)N(C)c2cnc(Nc3ccc(C(=O)N[C@H]4CC[C@H](N5CCN(CC6CC6)CC5)CC4)cc3OC)nc2N1C(C)C [volasertib]
Summary of the method: as §1

[3] = compound: CC[C@H](C)N1C=C(C2=C(C=C(C=C21)C3=CN=C(C=C3)N4CCNCC4)C(=O)NCC5=C(C=C(NC5=O)C)C)C
Summary of the method: as §1

[4] = compound: CC[C@H](C)[C@@H](C(=O)N[C@@H]([C@@H](C)O)C(=O)N[C@@H](CC(C)C)C(=O)[C@]1(CO1)C)NC(=O)[C@H]([C@@H](C)CC)N(C)C(=O)C [epoxomicin]
Summary of the method: as §1

[5] = compound: CCn1c(C(=O)N(C2CC2)C2CC2)cc2c3c(ncn3C)c(Nc3cc(C)n(C)n3)nc21
Summary of the method: as §1

[6] = compound: CCn1cc(-c2ccnc3[nH]c(-c4cccc(CN(C)C)c4)cc23)c(-c2ccc(NC(=O)N(C)C)cc2)n1
Summary of the method: as §1

[7] = compound: CN(C)CC(=O)Nc1ccc2[nH]c(=O)c3ccccc3c2c1
Summary of the method: as §1

[8] = compound: CN(CCOC1=CC=C(C=C1)C[C@H]2C(=O)NC(=O)S2)C3=CC=CC=N3 (racemic) [rosiglitazone]
Summary of the method: as §1

[9] = compound: CN1C2=C(C3=C1C(=O)N(N=C3)CC4=CC(=CC=C4)N)SC(=C2)S(=O)C
Summary of the method: as §1

[10] = compound: CN1CCC(CNc2ccc3ncc(-c4cccc(OC(F)(F)F)c4)n3n2)CC1
Summary of the method: as §1

[11] = compound: CN1CCN(CCOc2cc(OC3CCOCC3)c3c(Nc4c(Cl)ccc5c4OCO5)ncnc3c2)CC1 [saracatinib]
Summary of the method: as §1

[12] = compound: CN1CCN(c2nc(C3=C(c4c[nH]c5ccccc45)C(=O)NC3=O)c3ccccc3n2)CC1 [sotrastaurin]
Summary of the method: as §1

[13] = compound: CN1CC[C@H](c2c(O)cc(O)c3c(=O)cc(-c4ccccc4Cl)oc23)[C@H](O)C1 [alvocidib]
Summary of the method: as §1

[14] = compound: CN1CCc2c(c3ccccc3n2Cc2ccc(C(=O)NO)cc2)C1 [Tubastatin A]
Summary of the method: as §1

[15] = compound: CNC(=O)C1=CC=CC=C1NC2=NC(=NC=C2Cl)NC3=C(C=C(C=C3)N4CCOCC4)OC
Summary of the method: as §1

[16] = compound: CNC(=O)c1ccc(Nc2ncc(C(F)(F)F)c(NCc3nccnc3N(C)S(C)(=O)=O)n2)cc1 [defactinib]
Summary of the method: as §1

[17] = compound: CNCc1ccc(-c2[nH]c3cc(F)cc4c3c2CCNC4=O)cc1 [rucaparib]
Summary of the method: as §1

[18] = compound: CNc1nc(-c2ccc3c(N)n[nH]c3c2)cc(N2C[C@@H](C(=O)NC3CCCCC3)CC[C@H]2C)n1
Summary of the method: as §1

[19] = compound: COC(=O)N[C@@H](C)CNc1nccc(-c2cn(C(C)C)nc2-c2cc(Cl)cc(NS(C)(=O)=O)c2F)n1 [encorafenib]
Summary of the method: as §1

[20] = compound: COC(=O)[C@H](CCSC)NC(=O)C1=C(C=C(C=C1)NC[C@H](CS)N)C2=CC=CC=C2
Summary of the method: as §1

Measured: log2 fold change

TTI1 (UniProt O43156)
Chain of UniProt O43156 (O43156 whole entry, looked up): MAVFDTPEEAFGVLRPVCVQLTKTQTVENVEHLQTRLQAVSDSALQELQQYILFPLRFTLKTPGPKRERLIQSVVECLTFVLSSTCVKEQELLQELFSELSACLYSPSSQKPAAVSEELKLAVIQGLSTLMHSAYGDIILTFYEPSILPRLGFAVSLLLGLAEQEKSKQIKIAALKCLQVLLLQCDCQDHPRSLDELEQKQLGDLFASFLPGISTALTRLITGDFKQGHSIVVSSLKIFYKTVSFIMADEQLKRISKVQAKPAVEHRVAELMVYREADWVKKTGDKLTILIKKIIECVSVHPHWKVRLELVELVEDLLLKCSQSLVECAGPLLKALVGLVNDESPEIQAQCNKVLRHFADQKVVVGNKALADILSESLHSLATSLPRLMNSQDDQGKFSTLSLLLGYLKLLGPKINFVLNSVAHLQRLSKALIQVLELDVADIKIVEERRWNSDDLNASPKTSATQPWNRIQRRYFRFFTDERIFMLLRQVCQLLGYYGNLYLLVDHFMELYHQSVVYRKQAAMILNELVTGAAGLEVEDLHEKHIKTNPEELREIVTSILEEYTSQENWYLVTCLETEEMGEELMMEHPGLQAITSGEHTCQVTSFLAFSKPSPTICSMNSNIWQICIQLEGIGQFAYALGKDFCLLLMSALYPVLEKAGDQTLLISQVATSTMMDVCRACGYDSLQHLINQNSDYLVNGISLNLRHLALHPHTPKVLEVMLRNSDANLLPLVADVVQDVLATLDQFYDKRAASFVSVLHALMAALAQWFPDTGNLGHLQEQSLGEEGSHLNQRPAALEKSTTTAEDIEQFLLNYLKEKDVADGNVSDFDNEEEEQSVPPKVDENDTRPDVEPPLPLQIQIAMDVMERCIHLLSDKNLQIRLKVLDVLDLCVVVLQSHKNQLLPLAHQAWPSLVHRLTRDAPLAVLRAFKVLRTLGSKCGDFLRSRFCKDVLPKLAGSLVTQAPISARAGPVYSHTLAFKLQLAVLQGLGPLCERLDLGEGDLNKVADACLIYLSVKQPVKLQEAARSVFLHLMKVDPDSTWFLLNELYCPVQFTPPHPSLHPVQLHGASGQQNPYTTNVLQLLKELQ
active: [2] -0.431
inactive: [1] -0.208 | [3] 0.08 | [4] -0.024 | [5] -0.083 | [6] -0.038 | [7] 0.048 | [8] 0.04 | [9] 0.134 | [10] -0.134 | [11] -0.065 | [12] -0.128 | [13] 0.017 | [14] -0.007 | [15] -0.058 | [16] -0.046 | [17] 0.237 | [18] 0.053 | [19] 0.068 | [20] 0.004

TMEM208 (UniProt Q9BTX3)
inactive: [1] -0.071 | [2] -0.208 | [3] -0.048 | [4] -0.03 | [5] -0.046 | [6] -0.022 | [7] 0.274 | [8] 0.081 | [9] -0.02 | [10] 0.036 | [11] -0.047 | [12] -0.02 | [13] -0.039 | [14] 0.003 | [15] -0.142 | [16] -0.023 | [17] -0.045 | [18] -0.099 | [19] 0.145 | [20] -0.164

TMEM161A (UniProt Q9NX61)
Chain of UniProt Q9NX61 (Q9NX61 whole entry, looked up): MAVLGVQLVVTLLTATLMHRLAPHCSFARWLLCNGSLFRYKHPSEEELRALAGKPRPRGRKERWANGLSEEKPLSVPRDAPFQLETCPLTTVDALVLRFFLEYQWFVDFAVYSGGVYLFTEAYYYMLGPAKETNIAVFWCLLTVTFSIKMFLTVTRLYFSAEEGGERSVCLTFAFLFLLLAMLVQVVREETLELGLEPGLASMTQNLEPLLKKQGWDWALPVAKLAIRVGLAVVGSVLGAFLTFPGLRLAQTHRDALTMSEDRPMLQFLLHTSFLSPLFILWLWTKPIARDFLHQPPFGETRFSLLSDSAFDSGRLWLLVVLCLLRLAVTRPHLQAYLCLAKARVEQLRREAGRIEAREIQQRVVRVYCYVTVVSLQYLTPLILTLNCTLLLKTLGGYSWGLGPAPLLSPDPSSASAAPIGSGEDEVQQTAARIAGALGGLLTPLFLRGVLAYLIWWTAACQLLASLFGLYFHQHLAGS
active: [2] -0.477
inactive: [1] 0.033 | [3] -0.08 | [4] 0.049 | [5] 0.034 | [6] 0.014 | [7] -0.009 | [8] 0.088 | [9] -0.026 | [10] -0.265 | [11] 0.011 | [12] 0.027 | [13] -0.027 | [14] 0.039 | [15] -0.108 | [16] 0.03 | [17] -0.106 | [18] -0.029 | [19] 0.106 | [20] 0.058

XPO6 (UniProt Q96QU8)
inactive: [1] -0.054 | [3] -0.017 | [4] -0.249 | [5] -0.011 | [6] 0.174 | [7] 0.065 | [8] 0 | [9] 0.018 | [10] -0.134 | [11] -0.012 | [12] -0.119 | [13] -0.115 | [14] -0.009 | [15] 0.036 | [16] -0.104 | [17] 0.076 | [18] 0.037 | [19] 0.015 | [20] -0.03
active: [2] -0.536

WASHC3 (UniProt Q9Y3C0)
Chain of UniProt Q9Y3C0 (Q9Y3C0 whole entry, looked up): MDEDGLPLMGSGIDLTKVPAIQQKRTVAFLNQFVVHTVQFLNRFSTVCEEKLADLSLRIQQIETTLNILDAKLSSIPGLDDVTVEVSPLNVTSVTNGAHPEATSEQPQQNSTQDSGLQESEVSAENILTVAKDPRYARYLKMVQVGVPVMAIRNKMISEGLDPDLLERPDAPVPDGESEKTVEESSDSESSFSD
inactive: [1] -0.015 | [2] -0.066 | [3] -0.058 | [4] 0.067 | [5] -0.025 | [6] 0.007 | [7] -0.002 | [8] 0.026 | [9] -0.03 | [11] 0.055 | [12] 0.026 | [13] 0.077 | [14] 0.054 | [15] 0.004 | [16] -0.02 | [17] -0.022 | [18] -0.02 | [19] -0.005 | [20] 0.008
active: [10] -0.245

WNK1 isoform 7 (UniProt Q9H4A3)
inactive: [1] -0.021 | [2] -0.01 | [3] 0.04 | [4] 0.013 | [5] -0.012 | [6] -0.005 | [7] 0.005 | [8] 0.015 | [9] -0.001 | [10] 0.019 | [11] 0.022 | [12] 0.003 | [13] -0.007 | [14] -0.005 | [15] -0.047 | [16] 0.003 | [17] 0.013 | [18] -0.035 | [19] 0.012 | [20] 0.006

UBC (UniProt P0CG48)
Chain of UniProt P0CG48 (P0CG48 whole entry, looked up): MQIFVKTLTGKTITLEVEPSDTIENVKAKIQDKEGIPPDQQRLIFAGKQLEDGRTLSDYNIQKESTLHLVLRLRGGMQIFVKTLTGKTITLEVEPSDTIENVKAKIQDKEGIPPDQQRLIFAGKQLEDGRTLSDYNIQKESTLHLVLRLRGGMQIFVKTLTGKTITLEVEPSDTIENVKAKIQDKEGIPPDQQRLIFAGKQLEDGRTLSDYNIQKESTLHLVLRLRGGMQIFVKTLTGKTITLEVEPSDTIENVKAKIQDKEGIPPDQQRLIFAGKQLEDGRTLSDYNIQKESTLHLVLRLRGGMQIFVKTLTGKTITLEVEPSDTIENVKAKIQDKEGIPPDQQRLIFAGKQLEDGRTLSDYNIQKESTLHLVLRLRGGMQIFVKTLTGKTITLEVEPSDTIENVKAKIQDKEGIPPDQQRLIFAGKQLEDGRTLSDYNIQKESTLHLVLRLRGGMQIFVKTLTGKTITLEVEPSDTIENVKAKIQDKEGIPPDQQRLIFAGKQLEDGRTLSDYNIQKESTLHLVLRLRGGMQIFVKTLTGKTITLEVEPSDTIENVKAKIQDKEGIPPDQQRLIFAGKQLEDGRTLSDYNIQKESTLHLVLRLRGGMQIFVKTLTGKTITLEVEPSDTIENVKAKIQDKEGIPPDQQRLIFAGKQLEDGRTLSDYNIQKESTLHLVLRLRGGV
active: [4] 0.401
inactive: [1] 0.065 | [2] 0.087 | [3] 0.015 | [5] 0.026 | [6] 0.024 | [7] 0.003 | [8] 0.003 | [9] -0.023 | [10] 0.158 | [11] -0.106 | [12] 0.042 | [13] -0.049 | [14] 0.252 | [15] 0.002 | [16] 0.031 | [17] 0.053 | [18] 0.017 | [19] -0.124 | [20] 0.005

TRIP10 (UniProt Q15642)
inactive: [1] -0.024 | [2] -0.11 | [3] 0.047 | [4] 0.034 | [5] -0.051 | [6] -0.051 | [7] 0.04 | [8] 0 | [9] -0.036 | [10] -0.056 | [11] 0.036 | [12] -0.014 | [13] -0.011 | [14] 0 | [15] 0.027 | [16] -0.029 | [17] 0.006 | [18] 0.046 | [19] 0.038 | [20] -0.005

VPS52 (UniProt Q8N1B4)
inactive: [1] -0.107 | [3] 0.153 | [4] 0.092 | [5] 0.012 | [6] 0.006 | [7] -0.021 | [8] 0.094 | [9] 0.037 | [10] -0.027 | [11] -0.012 | [12] -0.107 | [13] -0.061 | [14] 0.074 | [15] -0.047 | [16] -0.031 | [17] 0.121 | [18] -0.01 | [19] 0.02 | [20] -0.072
active: [2] -0.383

WAPL isoform 3 (UniProt Q7Z5K2)
active: [2] -0.61
inactive: [1] -0.183 | [3] 0.164 | [4] 0.101 | [5] -0.038 | [6] 0.015 | [7] 0.104 | [8] -0.06 | [9] -0.018 | [10] -0.246 | [11] 0.043 | [12] -0.144 | [13] -0.296 | [14] 0.063 | [15] -0.008 | [16] -0.265 | [17] -0.066 | [18] -0.052 | [19] 0.212 | [20] -0.079

UBAP2L isoform 5 (UniProt Q14157)
Chain of UniProt Q14157 (Q14157 whole entry, looked up): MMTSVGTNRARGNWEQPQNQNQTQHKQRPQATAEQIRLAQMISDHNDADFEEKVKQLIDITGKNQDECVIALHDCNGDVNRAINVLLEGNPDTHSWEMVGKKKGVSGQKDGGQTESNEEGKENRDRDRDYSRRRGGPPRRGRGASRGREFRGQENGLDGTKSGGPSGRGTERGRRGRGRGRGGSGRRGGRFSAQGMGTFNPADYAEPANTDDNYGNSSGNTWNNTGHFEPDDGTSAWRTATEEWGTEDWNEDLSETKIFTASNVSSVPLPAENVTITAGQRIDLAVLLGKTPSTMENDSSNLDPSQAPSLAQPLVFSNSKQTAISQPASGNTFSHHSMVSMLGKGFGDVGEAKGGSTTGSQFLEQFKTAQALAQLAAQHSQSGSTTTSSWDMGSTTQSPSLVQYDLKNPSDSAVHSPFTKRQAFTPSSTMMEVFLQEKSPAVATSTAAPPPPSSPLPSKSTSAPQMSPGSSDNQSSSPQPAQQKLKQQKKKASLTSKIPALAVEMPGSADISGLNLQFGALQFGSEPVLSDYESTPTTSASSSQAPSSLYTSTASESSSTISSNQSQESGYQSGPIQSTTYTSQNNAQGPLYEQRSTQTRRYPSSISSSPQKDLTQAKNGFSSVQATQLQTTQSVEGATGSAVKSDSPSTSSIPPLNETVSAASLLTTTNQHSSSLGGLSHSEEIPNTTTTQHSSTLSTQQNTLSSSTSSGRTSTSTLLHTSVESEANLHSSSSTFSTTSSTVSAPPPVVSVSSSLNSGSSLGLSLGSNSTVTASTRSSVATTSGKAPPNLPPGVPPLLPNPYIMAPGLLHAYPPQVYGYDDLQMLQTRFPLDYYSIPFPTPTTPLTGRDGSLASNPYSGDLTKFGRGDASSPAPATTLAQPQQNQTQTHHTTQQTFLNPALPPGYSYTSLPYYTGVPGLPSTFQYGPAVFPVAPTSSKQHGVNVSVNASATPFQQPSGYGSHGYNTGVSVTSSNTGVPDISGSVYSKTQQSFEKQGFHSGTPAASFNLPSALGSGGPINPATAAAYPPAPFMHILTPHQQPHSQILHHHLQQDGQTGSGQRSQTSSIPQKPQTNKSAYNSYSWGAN
inactive: [1] 0.005 | [2] -0.023 | [3] -0.02 | [4] -0.018 | [5] 0.019 | [6] 0.004 | [7] -0.035 | [8] -0.007 | [9] -0.039 | [10] 0.009 | [11] 0.017 | [12] 0.013 | [13] 0.038 | [14] -0.006 | [15] -0.096 | [16] 0.009 | [17] 0.018 | [18] -0.006 | [19] -0.018 | [20] 0.015

XRCC6 (UniProt P12956)
Chain of UniProt P12956 (P12956 whole entry, looked up): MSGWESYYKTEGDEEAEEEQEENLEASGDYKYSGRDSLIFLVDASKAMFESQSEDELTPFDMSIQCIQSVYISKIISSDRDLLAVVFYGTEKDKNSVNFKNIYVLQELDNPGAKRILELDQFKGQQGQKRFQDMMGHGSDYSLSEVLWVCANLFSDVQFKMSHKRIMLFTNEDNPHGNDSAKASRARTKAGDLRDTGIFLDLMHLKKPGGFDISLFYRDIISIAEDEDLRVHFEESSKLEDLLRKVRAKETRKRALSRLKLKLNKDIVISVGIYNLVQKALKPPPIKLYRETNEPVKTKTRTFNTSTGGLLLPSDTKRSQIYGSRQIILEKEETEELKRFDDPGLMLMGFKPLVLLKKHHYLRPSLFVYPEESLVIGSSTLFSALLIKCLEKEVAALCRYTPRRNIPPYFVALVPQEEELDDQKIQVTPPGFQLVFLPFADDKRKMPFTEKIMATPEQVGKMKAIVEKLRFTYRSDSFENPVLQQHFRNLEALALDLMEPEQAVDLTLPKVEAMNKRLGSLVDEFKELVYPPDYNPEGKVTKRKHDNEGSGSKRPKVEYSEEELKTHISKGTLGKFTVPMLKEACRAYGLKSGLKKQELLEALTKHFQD
inactive: [1] -0.205 | [3] 0.095 | [4] 0.072 | [5] -0.032 | [6] 0.008 | [7] 0.071 | [8] 0.07 | [9] -0.014 | [10] -0.172 | [11] -0.013 | [12] -0.114 | [13] -0.187 | [14] 0.099 | [15] -0.047 | [17] -0.007 | [18] -0.015 | [19] 0.048 | [20] -0.041
active: [2] -0.515 | [16] -0.264

WBP4 (UniProt O75554)
Chain of UniProt O75554 (O75554 whole entry, looked up): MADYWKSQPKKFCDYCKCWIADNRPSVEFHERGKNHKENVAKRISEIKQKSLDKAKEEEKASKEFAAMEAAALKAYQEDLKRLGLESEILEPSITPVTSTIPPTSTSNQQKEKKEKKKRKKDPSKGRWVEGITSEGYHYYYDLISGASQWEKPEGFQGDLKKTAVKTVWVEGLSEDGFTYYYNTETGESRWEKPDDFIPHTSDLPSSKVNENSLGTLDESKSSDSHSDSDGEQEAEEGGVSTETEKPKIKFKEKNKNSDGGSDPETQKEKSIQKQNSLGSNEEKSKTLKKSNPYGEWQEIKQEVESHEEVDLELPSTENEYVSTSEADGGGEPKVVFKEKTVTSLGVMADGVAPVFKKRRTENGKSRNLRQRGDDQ
inactive: [1] -0.004 | [2] -0.045 | [3] 0.003 | [4] 0.069 | [5] 0.025 | [6] -0.089 | [7] -0.036 | [8] -0.038 | [9] -0.058 | [10] 0.218 | [11] 0.113 | [12] 0.012 | [13] -0.032 | [14] -0.02 | [15] -0.015 | [16] 0.012 | [17] -0.031 | [18] -0.019 | [19] -0.046 | [20] 0.045

UBA1 (UniProt P22314)
active: [2] -0.543
inactive: [1] -0.236 | [3] 0.133 | [4] 0.044 | [5] -0.098 | [6] -0.008 | [7] 0.115 | [8] 0.132 | [9] 0.023 | [10] -0.02 | [11] -0.048 | [12] -0.17 | [13] -0.127 | [14] -0.052 | [15] 0.015 | [16] -0.058 | [17] -0.019 | [18] 0.055 | [19] 0.149 | [20] -0.057

USP14 (UniProt P54578)
Chain of UniProt P54578 (P54578 whole entry, looked up): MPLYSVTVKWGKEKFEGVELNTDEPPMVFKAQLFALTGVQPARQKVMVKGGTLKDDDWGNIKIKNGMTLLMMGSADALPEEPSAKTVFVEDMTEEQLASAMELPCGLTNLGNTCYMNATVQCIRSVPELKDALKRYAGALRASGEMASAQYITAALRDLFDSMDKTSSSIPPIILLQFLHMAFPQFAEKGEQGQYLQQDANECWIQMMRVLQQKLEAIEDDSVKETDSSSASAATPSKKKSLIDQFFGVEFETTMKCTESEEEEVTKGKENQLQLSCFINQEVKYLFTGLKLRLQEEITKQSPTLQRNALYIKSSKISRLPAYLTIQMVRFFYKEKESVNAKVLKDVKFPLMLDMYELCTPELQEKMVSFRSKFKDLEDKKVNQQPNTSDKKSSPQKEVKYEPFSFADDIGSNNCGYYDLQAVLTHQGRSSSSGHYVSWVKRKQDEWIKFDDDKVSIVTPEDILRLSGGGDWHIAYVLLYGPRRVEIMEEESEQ
inactive: [1] -0.08 | [2] -0.197 | [3] 0.053 | [4] 0.106 | [5] -0.005 | [6] -0.011 | [7] 0.003 | [8] 0.007 | [9] -0.082 | [10] -0.072 | [11] -0.007 | [12] -0.013 | [13] -0.047 | [14] 0.033 | [15] 0.012 | [16] -0.064 | [17] -0.025 | [18] -0.01 | [19] 0.044 | [20] -0.021

— the supplement of paper PMC10849652
